Laboratory results as given in PubChem BioAssay (Tox21).
Results filed as inconclusive are left out. The source made the active and inactive calls. Calls follow the shape of the dose curve; as a rule, active = well fitted curve in the direction sought with a large enough effect in the repeat runs; inconclusive = weak or mixed curves; inactive = no such curve, though single readings can be large; an effect the other way counts as inactive or inconclusive.

What was measured:
[1] = qHTS RealTime-Glo MT Cell Viability Assay in HEK293 cells - 16 hour (AID 1224872); also: top concentration of the series differs between compounds; nearly all actives have a fitted effect of over 50% in size
How it was run: (§1)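 HEK293 cells seeded with NanoLuc/prosubstrate reagent, rested 5 h at 37 C, then dosed and kept at 37 C up to 40 h. Nonlytic real-time luminescence from viable cells read at 0, 8, 16, 24, 32 and 40 h.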

[2] = qHTS RealTime-Glo MT Cell Viability Assay in HepG2 cells - 8 hour (AID 1224873); also: nearly all actives have a fitted effect of over 55% in size
How it was run: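 HepG2 cells mixed with RealTime-Glo MT reagents (NanoLuc plus cell-permeant prosubstrate) were seeded at 600 cells/well, incubated 5 h at 37 C/5% CO2, then pinned with compounds in DMSO; nonlytic luminescence tracked viability during 40 h treatment.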

[3] = qHTS RealTime-Glo MT Cell Viability Assay in HEK293 cells - 40 hour (AID 1224874); conditions: RealTime-Glo luminescence; max response: hits give low values; also: nearly all actives have a fitted effect of over 50% in size
How it was run: (§2)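 Measured as luminescence from the same continuously cultured HEK293 wells at successive time points (0, 8, 16, 24, 32, 40 h) after compound addition. Reagent present from seeding; dosing at 5 h; incubation 37 C.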

[4] = A CellTox Green Cytotoxicity Assay to monitor cytotoxicity in HEK293 cells - 24 hour (AID 1224875); also: series mostly up to about 77 µM; nearly all actives have a fitted effect of over 45% in size
How it was run: (§3)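 Homogeneous no-lysis format: HEK293 cell suspension mixed with CellTox Green reagent, seeded, incubated 5 h at 37 C/5% CO2, then dosed by pintool with compound in DMSO.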

[5] = A CellTox Green Cytotoxicity Assay to monitor cytotoxicity in HepG2 cells - 16 hour (AID 1224876); also: nearly all actives have a fitted effect of over 45% in size
How it was run: (§4)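 Fluorescent DNA-binding dye, 600 HepG2 cells/well, 5 h preincubation then compound in DMSO; same plates read at 0–40 h, 37 C.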

[6] = A CellTox Green Cytotoxicity Assay to monitor cytotoxicity in HepG2 cells - 24 hour (AID 1224878); also: nearly all actives have a fitted effect of over 45% in size
How it was run: as §4

[7] = A CellTox Green Cytotoxicity Assay to monitor cytotoxicity in HepG2 cells - 40 hour (AID 1224879); also: nearly all actives have a fitted effect of over 40% in size
How it was run: as §4

[8] = qHTS RealTime-Glo MT Cell Viability Assay in HEK293 cells - 0 hour (AID 1224880); also: top concentration of the series differs between compounds; nearly all actives have a fitted effect of over 45% in size
How it was run: as §2

[9] = A CellTox Green Cytotoxicity Assay to monitor cytotoxicity in HEK293 cells - 32 hour (AID 1224881); also: nearly all actives have a fitted effect of over 40% in size
How it was run: as §3

[10] = A CellTox Green Cytotoxicity Assay to monitor cytotoxicity in HepG2 cells - 0 hour (AID 1224882); also: nearly all actives have a fitted effect of over 35% in size
How it was run: as §4

[11] = A CellTox Green Cytotoxicity Assay to monitor cytotoxicity in HepG2 cells - 32 hour (AID 1224883); also: nearly all actives have a fitted effect of over 50% in size
How it was run: as §4

[12] = A CellTox Green Cytotoxicity Assay to monitor cytotoxicity in HEK293 cells - 8 hour (AID 1224884); also: nearly all actives have a fitted effect of over 35% in size
How it was run: as §3

[13] = qHTS RealTime-Glo MT Cell Viability Assay in HepG2 cells - 16 hour (AID 1224885); also: nearly all actives have a fitted effect of over 50% in size
How it was run: (§5)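 HepG2 cells (600/well) were dispensed with RealTime-Glo reagents, incubated 5 h at 37 °C, then treated with compounds in DMSO for up to 40 h. Nonlytic NanoLuc luminescence reflecting viable cells was read at each stated time point.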

[14] = qHTS RealTime-Glo MT Cell Viability Assay in HEK293 cells - 24 hour (AID 1224886)
How it was run: as §1

[15] = qHTS RealTime-Glo MT Cell Viability Assay in HEK293 cells - 8 hour (AID 1224887)
How it was run: as §2

[16] = A CellTox Green Cytotoxicity Assay to monitor cytotoxicity in HEK293 cells - 16 hour (AID 1224888); also: nearly all actives have a fitted effect of over 35% in size
How it was run: as §3

[17] = qHTS RealTime-Glo MT Cell Viability Assay in HepG2 cells - 0 hour (AID 1224889); also: nearly all actives have a fitted effect of over 50% in size
How it was run: as §5

[18] = A CellTox Green Cytotoxicity Assay to monitor cytotoxicity in HepG2 cells - 8 hour (AID 1224890); also: nearly all actives have a fitted effect of over 45% in size
How it was run: as §4

[19] = qHTS assay to identify small molecule antagonists of the estrogen receptor alpha (ER-alpha) signaling pathway using the BG1 cell line in the presence of 0.1 nM 17-beta-estradiol - cell viability counter screen (AID 1259241); also: nearly all actives have a fitted effect of over 40% in size
How it was run: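 In this screen, hormone-deprived VM7Luc4E2 cells were seeded at 4,000 per well, dosed with compound and 0.1 nM estradiol final, and incubated 22 hr at 37C and 5% CO2; fluorogenic live-cell protease signal reported viability.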
% is scaled to controls: 0 for no effect and ±100 for the full control effect.

C[C@H]1[C@H](NC(=O)/C(=N/OC(C)(C)C(=O)O)c2csc(N)n2)C(=O)N1S(=O)(=O)O (stereo in doubt)
inactive: Potency [1] | outcome [2] | max response [3] 5.51% | outcome [4] | outcome [5] | outcome [6] | Potency [7] | Potency [8] | outcome [9] | Potency [10] | Potency [11] | outcome [12] | outcome [13] | Potency [14] | Potency [15] | outcome [16] | Potency [17] | outcome [18] | outcome [19]

C=C(C)C(=O)OCC1CCCO1 (stereo not drawn)
inactive: Potency [1] | outcome [2] | max response [3] 7.57% | outcome [4] | outcome [5] | outcome [6] | Potency [7] | Potency [8] | outcome [9] | Potency [10] | Potency [11] | outcome [13] | Potency [15] | outcome [16] | Potency [17] | outcome [18]

C=CC(=O)OCCCl
inactive: Potency [1] | outcome [2] | max response [3] 21% | outcome [4] | outcome [5] | outcome [6] | Potency [7] | Potency [8] | outcome [9] | Potency [10] | Potency [11] | outcome [13] | Potency [14] | Potency [15] | outcome [16] | Potency [17] | outcome [18] | outcome [19]

c1coc(CNc2ncnc3nc[nH]c23)c1
inactive: Potency [1] | outcome [2] | max response [3] -15.6% | outcome [4] | outcome [5] | outcome [6] | Potency [7] | Potency [8] | outcome [9] | Potency [10] | outcome [12] | outcome [13] | Potency [14] | Potency [15] | outcome [16] | Potency [17] | outcome [18] | outcome [19]

CCOCC(C)O (stereo not drawn)
inactive: Potency [1] | outcome [2] | max response [3] -1.56% | outcome [4] | outcome [5] | outcome [6] | Potency [7] | Potency [8] | outcome [9] | Potency [10] | Potency [11] | outcome [13] | Potency [14] | Potency [15] | outcome [16] | Potency [17] | outcome [18] | outcome [19]

COc1cc(C)nc(-n2nc(C)cc2OC)n1
inactive: Potency [1] | outcome [2] | max response [3] -0.0998% | outcome [4] | outcome [5] | outcome [6] | Potency [7] | Potency [8] | Potency [10] | Potency [11] | outcome [13] | Potency [14] | Potency [15] | outcome [16] | outcome [18] | outcome [19]

CN1[C@@H]2CC[C@H]1CC(OC(=O)C(O)c1ccccc1)C2 (stereo partly drawn)
inactive: Potency [1] | outcome [2] | max response [3] 3.93% | outcome [4] | outcome [5] | outcome [6] | Potency [7] | Potency [8] | Potency [10] | outcome [13] | Potency [14] | Potency [15] | outcome [16] | Potency [17] | outcome [18] | outcome [19]

COCCOC[C@H](CC1(C(=O)NC2CCC(C(=O)O)CC2)CCCC1)C(=O)Oc1ccc2c(c1)CCC2 (stereo partly drawn)
inactive: Potency [1] | outcome [2] | max response [3] 5.36% | outcome [4] | outcome [5] | outcome [6] | Potency [7] | Potency [8] | outcome [9] | Potency [10] | Potency [11] | outcome [12] | outcome [13] | Potency [14] | Potency [15] | outcome [16] | Potency [17] | outcome [18] | outcome [19]

CC1=NN(c2cccc(S(=O)(=O)O)c2)C(=O)C1
inactive: Potency [1] | outcome [2] | max response [3] 2.46% | outcome [4] | outcome [5] | outcome [6] | Potency [7] | Potency [8] | Potency [10] | Potency [11] | outcome [12] | outcome [13] | Potency [15] | outcome [16] | Potency [17] | outcome [18] | outcome [19]

COc1cccc(OC)c1C(=O)N[C@@H]1C(=O)N2[C@@H]1SC(C)(C)[C@@H]2C(=O)O
inactive: Potency [1] | outcome [2] | max response [3] 4.53% | outcome [4] | outcome [5] | outcome [6] | Potency [7] | Potency [8] | Potency [10] | Potency [11] | outcome [13] | Potency [14] | Potency [15] | outcome [16] | Potency [17] | outcome [18] | outcome [19]

CC(C)(N)C#N
inactive: Potency [1] | outcome [2] | max response [3] -0.492% | outcome [4] | outcome [5] | outcome [6] | Potency [7] | Potency [8] | Potency [10] | Potency [11] | outcome [12] | outcome [13] | Potency [14] | Potency [15] | outcome [16] | outcome [18]

CC(=O)C1CCCCC1=O (stereo not drawn)
inactive: Potency [1] | outcome [2] | max response [3] 15.3% | outcome [4] | outcome [5] | outcome [6] | Potency [7] | Potency [8] | outcome [9] | Potency [10] | Potency [11] | outcome [13] | Potency [15] | outcome [16] | Potency [17] | outcome [18] | outcome [19]

CCOC(=O)C(=O)CCCCCCl
inactive: Potency [1] | outcome [2] | max response [3] 4.01% | outcome [4] | outcome [5] | outcome [6] | Potency [7] | Potency [8] | Potency [10] | Potency [11] | outcome [12] | outcome [13] | Potency [14] | Potency [15] | outcome [16] | Potency [17] | outcome [18] | outcome [19]

Nc1ccccn1
inactive: Potency [1] | outcome [2] | max response [3] -3.82% | outcome [4] | outcome [5] | outcome [6] | Potency [7] | Potency [8] | outcome [9] | Potency [10] | Potency [11] | outcome [12] | outcome [13] | Potency [15] | outcome [16] | Potency [17] | outcome [18] | outcome [19]
